Measured values as given in PubChem BioAssay AID602281 (The Scripps Research Institute Molecular Screening Center, 2012).
The whole screen tested about 360,000 compounds, of which about 2,900 (0.81%) were called active.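 Rule for the calls: active = inhibition above the mean inhibition across every tested compound plus 3 SD (cut at about 22% in these data); inactive = the rest.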 The full list was thinned out, with actives kept by preference.

Biological target: Perilipin-5 (Homo sapiens) + 1-acylglycerol-3-phosphate O-acyltransferase ABHD5 (Homo sapiens) (UniProt Q00G26+Q8WTS1)
Sequence (Q00G26 whole entry, looked up): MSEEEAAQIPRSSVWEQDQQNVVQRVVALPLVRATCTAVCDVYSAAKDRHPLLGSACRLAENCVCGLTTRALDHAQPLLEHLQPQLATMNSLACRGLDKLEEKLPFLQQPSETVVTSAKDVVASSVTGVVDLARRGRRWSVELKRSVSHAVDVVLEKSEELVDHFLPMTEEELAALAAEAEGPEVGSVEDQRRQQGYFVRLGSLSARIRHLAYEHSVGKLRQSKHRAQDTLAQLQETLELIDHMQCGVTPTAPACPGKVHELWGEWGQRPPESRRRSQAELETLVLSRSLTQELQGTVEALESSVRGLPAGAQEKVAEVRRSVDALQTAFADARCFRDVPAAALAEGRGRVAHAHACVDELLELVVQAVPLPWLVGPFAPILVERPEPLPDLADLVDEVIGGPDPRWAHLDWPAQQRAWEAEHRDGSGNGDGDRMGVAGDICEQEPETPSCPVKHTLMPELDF
Sequence (Q8WTS1 whole entry, looked up): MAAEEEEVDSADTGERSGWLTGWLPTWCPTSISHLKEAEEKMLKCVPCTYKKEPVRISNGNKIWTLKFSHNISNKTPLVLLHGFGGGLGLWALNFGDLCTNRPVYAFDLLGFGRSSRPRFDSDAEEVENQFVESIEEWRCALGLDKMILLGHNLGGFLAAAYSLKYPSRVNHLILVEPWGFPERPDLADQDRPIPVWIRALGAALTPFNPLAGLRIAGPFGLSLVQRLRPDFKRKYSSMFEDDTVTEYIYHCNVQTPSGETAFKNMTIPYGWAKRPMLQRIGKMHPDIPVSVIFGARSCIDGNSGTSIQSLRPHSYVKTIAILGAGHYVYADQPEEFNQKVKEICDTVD
Experiment: blockers of ABHD5 binding to perilipin-5 – cell lysate, split luciferase complementation, luminescence, primary screen (AID 602281);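 note: 0% = DMSO only wells and the 100% control is not disclosed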
Details: Split G. princeps luciferase complementation, 4 h, at 4 µM, active compounds read high

SMILES | inhibition
COc1ccccc1N1CCN(C(CNC(=O)Oc2ccccc2)c2cccnc2)CC1 (stereo not given) | 0.85% (inactive)
C=CCN1C(=O)NC(=O)/C(=C/c2ccc(OCC(=O)Nc3ccc(C)cc3)cc2)C1=O | 15.7% (inactive)
CCOC(=O)CNC(=O)N1Cc2cc(N3CCCCC3)ccc2-n2nncc2C1 | 5.92% (inactive)
CC1CCC(N(C)C2CCN(C)CC2)CC1 (stereo not given) | -5.21% (inactive)
CC(C)N(CC#CCC1(O)c2ccccc2-c2ccccc21)C(C)C | 3.81% (inactive)
Cc1ccc(C)c(NC2=NCCCS2)c1 | 7.47% (inactive)
Cc1ccc(Cn2c(C)c3cnn(CC(=O)N4CCC5(CC4)OCCO5)c(=O)c3c2C)cc1 | 9.7% (inactive)
Cc1cccc(N2C(=O)NC(=O)/C(=C\c3cnn(-c4ccccc4)c3)C2=O)c1 | 55.1% (active)
CCN1CC2C3CCC(C)(O3)C2C1 (stereo not given) | 4.06% (inactive)
O=C(COC(=O)c1ccccc1)Nc1ccc(Cl)cc1C(=O)c1ccccc1 | 7.59% (inactive)
COc1ccc(N=Cc2c(O)n(C)c(=O)[nH]c2=O)cc1 | -7.01% (inactive)
CN(C)CC1Oc2ccccc2OC1(O)c1ccccc1 (stereo not given) | 46.5% (active)
C=CCN1C(=O)C2(C(C(=O)OCC)=C(N)Oc3c2c(=O)oc2ccccc32)c2ccccc21 (stereo not given) | -7.25% (inactive)
CCOC(=O)[C@]12Cc3cc(OC)ccc3[C@H]1N(C(C)C)C(=O)c1ccccc12 | 14.9% (inactive)
CCOC(=O)[C@]12Cc3ccccc3[C@H]1N(C1CCCCC1)C(=O)c1cc(OC)ccc12 | 39.6% (active)
COc1ccc(CN2C(=O)NC(=O)/C(=C\c3ccc(OC)c(OC)c3OC)C2=O)cc1 | 23.3% (active)
Cc1ccc(-c2cc(C(=O)N3CCC4(CC3)OCCO4)no2)cc1 | -2.79% (inactive)
CCc1nnc(NS(=O)(=O)c2ccc(N=Cc3c(O)n(-c4ccccc4)c(=O)[nH]c3=O)cc2)s1 | 24.9% (active)
CCc1cccc2c(C#N)cn(CC(=O)N3CCOCC3)c12 | 1.5% (inactive)
N#Cc1ccc(Cn2cc(C(=O)c3ccco3)c3ccccc32)cc1 | 5.75% (inactive)
CCC(=O)CC(c1ccc([N+](=O)[O-])cc1)c1c(O)c2ccccc2oc1=O (stereo not given) | 5.29% (inactive)
Cc1ccc(S(=O)(=O)N(C)c2ccc(C(=O)NCC3(N(C)C)CCCCC3)cc2)cc1 | 0.68% (inactive)
O=c1[nH]c(=O)n(-c2ccc(F)cc2)c(O)c1C=NCCN1CCCCC1 | -4.1% (inactive)
O=c1[nH]c(=O)n(CCc2ccc(F)cc2)c(O)c1/C=N/N1CCCCC1 | -2.89% (inactive)
Cc1ccc(N2C(=O)NC(=O)C(CCc3ccncc3)(Cc3cccc(Cl)c3Cl)C2=O)cc1 (stereo not given) | -2.62% (inactive)
